According to PubChem BioAssay (NCATS):
Results filed as inconclusive are left out. Calls of active or inactive are those of the source. Unless noted, calls come from the whole dose curve; as a rule, active = well fitted curve in the direction sought with a large enough effect; inconclusive = small, poorly fitted or top-dose-only effect, or another doubt; inactive = no such curve, though single readings can be large; an effect the other way counts as inactive or inconclusive.

Tests used:
[1] = qHTS for differential inhibitors of proliferation of Plasmodium falciparum line W2 (AID 1883); conditions: Potency: Plasmodium falciparum W2 proliferation inhibition;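 note: parasites grown with compound for 72 h before lysis and staining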; note: potency is the fitted concentration of half-maximal effect
[2] = qHTS Assay for Modulators of Human Peripheral Myelin Protein 22 (PMP22) Expression/Activity (AID 1967; active = well fitted curve in the direction sought with a large enough effect in the signal ratio; the % refers to the signal ratio; note: potency is the fitted concentration of half-maximal effect)
In short: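 Readout is the corrected green/red luminescence ratio after 24 h compound exposure, normalised to untreated cells (0%). Engineered MSC80 mouse Schwann cells express green luciferase from the mouse Pmp22 promoter and red luciferase from EF-alpha as internal control.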

[3] = molecular target: ATP-dependent DNA helicase Q1 (Homo sapiens) (UniProt P46063); experiment: qHTS Validation Assay for Inhibitors of RecQ-Like Dna Helicase 1 (RECQ1) (AID 2353)
ATP-dependent DNA helicase Q1 (Homo sapiens), sequence (P46063 whole entry, looked up): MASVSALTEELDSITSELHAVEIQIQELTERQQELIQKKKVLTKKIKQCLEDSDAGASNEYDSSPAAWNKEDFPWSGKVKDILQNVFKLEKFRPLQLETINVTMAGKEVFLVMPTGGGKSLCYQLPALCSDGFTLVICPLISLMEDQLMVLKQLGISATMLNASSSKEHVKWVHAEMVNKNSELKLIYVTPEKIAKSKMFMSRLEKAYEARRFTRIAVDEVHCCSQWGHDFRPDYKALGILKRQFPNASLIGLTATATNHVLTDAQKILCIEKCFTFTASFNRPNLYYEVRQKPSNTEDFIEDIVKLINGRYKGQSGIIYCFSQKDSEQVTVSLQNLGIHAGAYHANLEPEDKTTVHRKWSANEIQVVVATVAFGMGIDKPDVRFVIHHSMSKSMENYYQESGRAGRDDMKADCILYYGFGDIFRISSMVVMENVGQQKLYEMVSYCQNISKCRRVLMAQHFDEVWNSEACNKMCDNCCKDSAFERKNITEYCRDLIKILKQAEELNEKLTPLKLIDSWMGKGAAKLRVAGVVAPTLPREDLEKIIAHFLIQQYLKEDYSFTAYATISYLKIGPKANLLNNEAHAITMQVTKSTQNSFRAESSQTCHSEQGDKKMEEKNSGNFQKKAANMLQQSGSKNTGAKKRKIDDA
In short: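 50 nM RECQ1T1 preincubated 15 min with compound in Tris pH 8.0 buffer with MgCl2, DTT, Tween-20 and 2.5 ug/ml poly(dI-dC); started with 200 nM TAMRA/BHQ-2 forked duplex and 2 mM ATP. Unwinding read as fluorescence (525/598 nm), two reads 2 h apart.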

[4] = molecular target: RecQ-like DNA helicase BLM (Homo sapiens) (UniProt P54132); experiment: qHTS Validation Assay for Inhibitors of Bloom's syndrome helicase (BLM) (AID 2364)
RecQ-like DNA helicase BLM (Homo sapiens), sequence (P54132 whole entry, looked up): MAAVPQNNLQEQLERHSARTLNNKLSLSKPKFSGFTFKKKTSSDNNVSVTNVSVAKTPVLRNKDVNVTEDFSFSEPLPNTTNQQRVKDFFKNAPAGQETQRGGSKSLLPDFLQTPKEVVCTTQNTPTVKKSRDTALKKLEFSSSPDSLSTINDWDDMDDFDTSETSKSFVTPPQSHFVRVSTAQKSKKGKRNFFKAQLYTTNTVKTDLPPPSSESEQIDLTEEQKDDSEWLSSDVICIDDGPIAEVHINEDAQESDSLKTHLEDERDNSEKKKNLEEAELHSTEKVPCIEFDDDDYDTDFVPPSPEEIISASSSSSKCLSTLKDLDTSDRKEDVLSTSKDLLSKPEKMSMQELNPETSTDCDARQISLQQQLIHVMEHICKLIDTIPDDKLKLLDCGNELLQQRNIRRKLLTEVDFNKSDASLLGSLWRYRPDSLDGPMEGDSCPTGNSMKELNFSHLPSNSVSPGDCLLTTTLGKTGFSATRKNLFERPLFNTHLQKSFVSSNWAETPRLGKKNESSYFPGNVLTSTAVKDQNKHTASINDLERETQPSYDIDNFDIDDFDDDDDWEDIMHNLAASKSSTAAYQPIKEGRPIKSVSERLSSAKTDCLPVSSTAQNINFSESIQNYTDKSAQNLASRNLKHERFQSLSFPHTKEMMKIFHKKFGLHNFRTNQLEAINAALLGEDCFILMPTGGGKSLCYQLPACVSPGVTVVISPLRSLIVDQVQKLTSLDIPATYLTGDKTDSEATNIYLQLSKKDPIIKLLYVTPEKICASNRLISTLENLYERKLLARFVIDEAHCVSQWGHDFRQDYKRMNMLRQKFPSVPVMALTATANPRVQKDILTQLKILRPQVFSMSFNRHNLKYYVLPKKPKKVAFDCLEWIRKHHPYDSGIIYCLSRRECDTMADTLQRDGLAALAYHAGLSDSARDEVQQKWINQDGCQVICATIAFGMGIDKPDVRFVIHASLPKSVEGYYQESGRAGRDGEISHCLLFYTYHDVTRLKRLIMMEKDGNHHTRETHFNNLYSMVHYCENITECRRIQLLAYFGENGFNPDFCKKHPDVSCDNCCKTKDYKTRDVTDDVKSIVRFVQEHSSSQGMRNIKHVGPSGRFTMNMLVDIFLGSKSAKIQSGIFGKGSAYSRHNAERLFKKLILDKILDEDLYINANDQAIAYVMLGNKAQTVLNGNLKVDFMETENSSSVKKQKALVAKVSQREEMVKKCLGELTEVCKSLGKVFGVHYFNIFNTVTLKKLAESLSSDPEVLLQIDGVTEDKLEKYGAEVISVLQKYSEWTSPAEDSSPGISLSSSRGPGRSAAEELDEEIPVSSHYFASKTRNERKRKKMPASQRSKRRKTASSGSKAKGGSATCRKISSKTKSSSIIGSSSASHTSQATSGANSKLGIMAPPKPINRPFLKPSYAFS
In short: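 BLM 50 nM in 25 mM Tris-HCl pH 8.0, 5 mM NaCl, 2 mM MgCl2, 1 mM DTT, 0.01% Tween-20, 2.5 ug/ml poly(dI-dC); 15 min cpd preinc, RT. Start: 200 nM forked DNA + 2 mM ATP (final). TAMRA read, 2 reads 2 h apart.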

[5] = Cytometric Cell-Based qHTS for Inhibitors of the mTORC1 Signaling Pathway in MEF (Tsc2-/-, p53-/-) Cells (AID 2660);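 note: percent of cells above a phospho-rpS6 to PI ratio cutoff in each well; series mostly up to about 38 µM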
In short: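 Immunofluorescence qHTS of rpS6 Ser235/236 phosphorylation: MEFs (Tsc2-/-, p53-/-) treated 24 h, 37 C, in DMEM + 10% FBS. Alexa-488 signal normalized to PI count, referenced to rapamycin (7.5 nM) and DMSO; PI cell number recorded for viability.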

[6] = High Content Imaging Cell-Based qHTS for Inhibitors of the mTORC1 Signaling Pathway in MEF (Tsc2-/-, p53-/-) Cells (AID 2666);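 note: percent of cells scored positive for phospho-rpS6 Ser235/236 immunostaining by imaging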
In short: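 Read-out: % positive cells per well, with thresholds from highest- and lowest-signal wells, based on phospho-rpS6 (Ser235/236) intensity normalized to Hoechst nuclear stain. Cells: Tsc2-/-, p53-/- MEFs carrying empty vector; compound 24 hrs, 37 degree Celsius.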

[7] = High Content Imaging Cell-Based qHTS for Inhibitors of the mTORC1 Signaling Pathway in MEF Cells (AID 2667); note: potency is the fitted concentration of half-maximal effect
In short: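 MEF (Tsc2-/-, p53-/-, WT Tsc2 re-expressed); cpd 24 h, 37 °C; PFA fix; Alexa-488 anti-p-rpS6 Ser235/236, PI, Hoechst; IN Cell imaging; Hoechst/Alexa-488 intensity ratio; % active cells, thresholds set from rapamycin and DMSO wells.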

[8] = Validation screen for small molecules that induce DNA re-replication in MCF 10A normal breast cells (AID 463097); note: nearly all actives have a fitted effect of over 60% in size
In short: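 Read-out is Hoechst total nuclear intensity by fluorescence scanning imager, flagging increased high-DNA-content nuclei. Compounds were incubated with MCF 10A cells for 48 hr (37 C, 5% CO2) before 40 min staining.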

[9] = molecular target: Ubiquitin carboxyl-terminal hydrolase 2 (Homo sapiens) (UniProt O75604); experiment: qHTS Validation Assay for Inhibitors of Ubiquitin-specific Protease USP2a Using CHOP2 as the Reporter (AID 463106)
In short: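 USP2 core (10nM final) was preincubated with compound for 30min at RT in 20mM Tris-HCl pH 8.0, 2mM CaCl2, 2mM beta-mercaptoethanol, 0.05% CHAPS. Ub-CHOP2 and reporter substrate (25nM each) were added, and fluorescence (Ex 485/Em 531nm) was read after 60min.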

[10] = molecular target: DNA polymerase III PolC-type (Bacillus subtilis (strain 168)) (UniProt P13267); experiment: qHTS Validation Assay for the Inhibitors of DNA Replication in Gram-Positive Bacteria (AID 485295);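 note: reconstituted holoenzyme with PolC plus beta clamp SSB and primase; PicoGreen fluorescence of double-stranded DNA made on primed circular M13 template; series mostly up to about 57 µM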
DNA polymerase III PolC-type (Bacillus subtilis (strain 168)), sequence (P13267 whole entry, looked up): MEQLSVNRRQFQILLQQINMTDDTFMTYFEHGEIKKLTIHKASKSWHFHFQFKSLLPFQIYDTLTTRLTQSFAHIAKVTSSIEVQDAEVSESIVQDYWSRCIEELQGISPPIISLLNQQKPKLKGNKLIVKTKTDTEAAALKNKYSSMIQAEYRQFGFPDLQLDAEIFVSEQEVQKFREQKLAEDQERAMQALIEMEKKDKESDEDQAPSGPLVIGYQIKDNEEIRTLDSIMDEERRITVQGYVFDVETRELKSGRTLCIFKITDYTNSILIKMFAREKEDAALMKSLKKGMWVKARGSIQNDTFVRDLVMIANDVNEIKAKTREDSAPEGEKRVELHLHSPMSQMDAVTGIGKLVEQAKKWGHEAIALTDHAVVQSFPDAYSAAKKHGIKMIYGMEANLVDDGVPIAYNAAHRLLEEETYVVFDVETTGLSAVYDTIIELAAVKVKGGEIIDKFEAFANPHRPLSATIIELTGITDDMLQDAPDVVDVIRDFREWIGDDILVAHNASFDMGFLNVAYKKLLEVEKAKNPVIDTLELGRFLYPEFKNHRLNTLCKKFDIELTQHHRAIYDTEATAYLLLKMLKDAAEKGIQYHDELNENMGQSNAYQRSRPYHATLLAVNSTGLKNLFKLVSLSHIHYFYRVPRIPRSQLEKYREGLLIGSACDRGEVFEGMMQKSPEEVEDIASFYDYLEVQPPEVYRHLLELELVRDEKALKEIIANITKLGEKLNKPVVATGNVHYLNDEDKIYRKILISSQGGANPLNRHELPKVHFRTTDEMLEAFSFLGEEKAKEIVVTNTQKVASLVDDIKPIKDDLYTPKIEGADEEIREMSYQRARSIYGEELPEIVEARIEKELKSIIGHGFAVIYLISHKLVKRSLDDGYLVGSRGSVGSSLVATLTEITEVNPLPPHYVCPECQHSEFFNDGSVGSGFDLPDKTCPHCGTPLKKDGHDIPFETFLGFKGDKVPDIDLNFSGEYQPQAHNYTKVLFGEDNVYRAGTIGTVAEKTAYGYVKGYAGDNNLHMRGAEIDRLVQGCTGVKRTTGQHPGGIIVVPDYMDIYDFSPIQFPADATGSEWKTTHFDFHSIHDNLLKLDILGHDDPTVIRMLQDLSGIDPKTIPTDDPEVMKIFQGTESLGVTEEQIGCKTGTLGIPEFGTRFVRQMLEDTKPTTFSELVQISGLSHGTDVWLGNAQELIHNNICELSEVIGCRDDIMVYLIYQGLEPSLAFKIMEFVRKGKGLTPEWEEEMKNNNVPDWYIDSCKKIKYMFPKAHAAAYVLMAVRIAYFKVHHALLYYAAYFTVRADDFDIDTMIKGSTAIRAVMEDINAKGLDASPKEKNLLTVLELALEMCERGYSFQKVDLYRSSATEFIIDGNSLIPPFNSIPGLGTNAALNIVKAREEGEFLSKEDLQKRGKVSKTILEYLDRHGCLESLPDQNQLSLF
In short: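 Double-stranded DNA product detected by PicoGreen fluorescence after EDTA quench. Compound incubated with B. subtilis holoenzyme (PolC, beta subunit, SSB, primase) before substrate addition; primed replication of M13Gori with dNTPs and NTPs at room temperature; DMSO defines 0% inhibition.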

[11] = molecular target: Tumor susceptibility gene 101 protein (Homo sapiens) (UniProt Q99816); experiment: qHTS Validation Assay for Iinhibitors of HIV-1 Budding by Blocking the Interaction of PTAP/TSG101 (AID 485342; calls by dose curve)
Tumor susceptibility gene 101 protein (Homo sapiens), sequence (Q99816 whole entry, looked up, the tested form may be a part): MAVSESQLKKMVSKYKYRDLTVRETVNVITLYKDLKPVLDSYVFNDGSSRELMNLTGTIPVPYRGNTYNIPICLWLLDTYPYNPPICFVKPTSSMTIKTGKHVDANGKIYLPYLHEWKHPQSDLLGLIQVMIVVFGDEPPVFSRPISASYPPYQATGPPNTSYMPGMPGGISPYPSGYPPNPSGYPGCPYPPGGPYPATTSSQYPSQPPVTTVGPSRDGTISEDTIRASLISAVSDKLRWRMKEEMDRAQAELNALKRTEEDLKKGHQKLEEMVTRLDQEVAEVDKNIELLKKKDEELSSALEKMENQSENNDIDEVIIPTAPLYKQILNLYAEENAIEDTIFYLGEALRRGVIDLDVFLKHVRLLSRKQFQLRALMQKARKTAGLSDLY
In short: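 Fluorescence polarization of 50 nM FITC-PTAP peptide bound to 10 uM Tsg101 binding domain was read after 20 min room-temperature incubation with compounds, in 10 mM HEPES pH 7.5, 0.15 M NaCl, 0.01% Tween 20.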

[12] = qHTS Validation Assay to Find Inhibitors of Chronic Active B-Cell Receptor Signaling (AID 485345; active = well fitted curve in the direction sought with a large enough effect in the main read-out, with a control signal flat, not every such curve was filed as active)
In short: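 TMD8 ABC-DLBCL cells with dox-inducible green luciferase–IκBα fusion and red native luciferase; compounds 46 uM–3 nM, 4 h at 37C with doxycycline in 0.5% FBS IMDM. Green/red ratio normalized to basal and 10 uM MG-132.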

[13] = molecular target: Beta-2 adrenergic receptor (Homo sapiens) (UniProt P07550); experiment: qHTS validation assay of beta-arrestin-biased ligands of beta2-adrenergic receptor (AID 485366)
Beta-2 adrenergic receptor (Homo sapiens), sequence (P07550 whole entry, looked up): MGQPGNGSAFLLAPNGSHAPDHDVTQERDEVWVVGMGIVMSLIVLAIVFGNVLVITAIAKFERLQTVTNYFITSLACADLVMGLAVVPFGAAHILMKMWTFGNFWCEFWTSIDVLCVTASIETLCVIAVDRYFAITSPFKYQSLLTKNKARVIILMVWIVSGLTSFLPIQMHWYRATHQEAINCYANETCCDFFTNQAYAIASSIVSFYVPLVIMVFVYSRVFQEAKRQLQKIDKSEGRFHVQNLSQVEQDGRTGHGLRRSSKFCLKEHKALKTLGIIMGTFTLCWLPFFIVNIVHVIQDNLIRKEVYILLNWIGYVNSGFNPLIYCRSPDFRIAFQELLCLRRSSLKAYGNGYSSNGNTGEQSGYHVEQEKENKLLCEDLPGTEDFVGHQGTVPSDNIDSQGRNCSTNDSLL
In short: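 Arrestin-recruitment (Tango) reporter: ligand-bound beta2-AR recruits beta-arrestin, releasing tTA, which upregulates luciferase. Titrations of up to 46 microM incubated 18 hr at 37 degrees C before luminescent readout.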

[14] = molecular target: ATP-dependent 6-phosphofructokinase (Trypanosoma brucei brucei) (UniProt O15648); experiment: qHTS Validation Assay to Find Inhibitors of T. brucei phosphofructokinase (AID 485368); note: potency is the fitted concentration of half-maximal effect
ATP-dependent 6-phosphofructokinase (Trypanosoma brucei brucei), sequence (O15648 whole entry, looked up): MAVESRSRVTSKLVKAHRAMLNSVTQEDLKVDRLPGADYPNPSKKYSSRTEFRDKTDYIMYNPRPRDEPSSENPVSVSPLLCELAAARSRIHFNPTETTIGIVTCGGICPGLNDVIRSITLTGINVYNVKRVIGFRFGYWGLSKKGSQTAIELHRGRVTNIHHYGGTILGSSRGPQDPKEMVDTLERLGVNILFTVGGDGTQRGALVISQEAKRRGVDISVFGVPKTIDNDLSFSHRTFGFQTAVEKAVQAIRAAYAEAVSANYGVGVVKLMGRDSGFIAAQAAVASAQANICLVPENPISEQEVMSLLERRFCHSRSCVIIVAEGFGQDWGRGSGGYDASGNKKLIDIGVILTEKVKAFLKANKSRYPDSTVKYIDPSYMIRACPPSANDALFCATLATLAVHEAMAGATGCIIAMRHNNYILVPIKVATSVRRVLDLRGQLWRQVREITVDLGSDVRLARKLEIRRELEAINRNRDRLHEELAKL
In short: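 Steps: substrate mix (0.5 mM F6P, 0.1 mM ATP, MgCl2, TEA pH 8.0); compound; 1.25 nM T. brucei PFK; 45 min RT; ATP depletion 10 min; ADP-to-ATP detection 10 min; luminescence read; curve fitting and classification.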

[15] = Quantitative high throughput screen for delayed death inhibitors of the malarial parasite plastid, 96 hour incubation (AID 488745); note: nearly all actives have a fitted effect of over 70% in size; note: potency is the fitted concentration of half-maximal effect
In short: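 P. falciparum carrying an integrated firefly luciferase reporter, grown in erythrocytes (2% hematocrit, 0.1% parasitemia final) in RPMI 1640/0.5% Albumax, was exposed to compound for 96 h (two generations) at 37 C, 5% CO2. Luminescence decrease indicated growth inhibition.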

[16] = Quantitative high throughput screen for delayed death inhibitors of the malarial parasite plastid, 48 hour incubation (AID 488752); note: nearly all actives have a fitted effect of over 65% in size; note: potency is the fitted concentration of half-maximal effect
In short: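 Erythrocytes infected with P. falciparum carrying an integrated firefly luciferase reporter (2% hematocrit, 0.1% parasitemia final) were exposed to compounds in RPMI 1640/0.5% Albumax for 48 h at 37 C, 5% CO2. Growth inhibition was scored as reduced luminescence.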

[17] = qHTS for differential inhibitors of proliferation of Plasmodium falciparum line HB3 (AID 1886); conditions: Potency: Plasmodium falciparum HB3 proliferation inhibition;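 note: parasites grown with compound for 72 h before SYBR Green readout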; note: potency is the fitted concentration of half-maximal effect
[18] = Cytometry Cell-Based qHTS for Inhibitors of the mTORC1 Signaling Pathway in MEF cells (AID 2668);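 note: Tsc2-/- p53-/- mouse embryonic fibroblasts stably re-expressing wild-type Tsc2; percent cells positive for phospho-rpS6 Ser235/236 relative to propidium iodide stain; series mostly up to about 38 µM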
In short: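 Phospho-rpS6 (Ser235/236) immunofluorescence over PI signal, scored as % positive cells using thresholds from 7.5 nM rapamycin and DMSO wells, after 24 h compound exposure of WT-Tsc2-rescued Tsc2-/-, p53-/- MEFs. PI cell count recorded for viability.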

[19] = qHTS Assay for Identification of Small Molecule Inducers of Hypoxia Response (AID 2120; active = well fitted curve in the direction sought with a large enough effect in the signal ratio, with a control signal flat, not every such curve was filed as active; the % refers to the signal ratio)
In short: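 HRE-beta-lactamase reporter in CellSensor HRE-bla ME-180 cells, 2500 cells/well in Opti-MEM with 0.5% dialyzed FBS; compounds tested as titration series, 17 h at 37 degrees C. CCF4 substrate 2.5 h at room temperature; AC50 from 460/530 nm ratio.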

[20] = molecular target: Ferritin light chain (Equus caballus) (UniProt P02791); experiment: qHTS Validation Assay for Identification of Novel General Anesthetics (AID 2323); note: series mostly up to about 77 µM
Ferritin light chain (Equus caballus), sequence (P02791 2-175 limits assumed): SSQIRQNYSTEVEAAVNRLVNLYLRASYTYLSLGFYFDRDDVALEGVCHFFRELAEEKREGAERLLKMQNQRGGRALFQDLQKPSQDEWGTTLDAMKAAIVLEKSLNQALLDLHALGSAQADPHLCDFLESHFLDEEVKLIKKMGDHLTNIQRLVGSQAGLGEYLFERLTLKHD
In short: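 Competitive displacement of the profluorescent anesthetic 1-AMA (50% saturated, PBS) from 10 uM apoferritin, 10 min, room temperature. Activity is normalized 380/535 nm fluorescence; concentration-response fitted with a four-parameter Hill equation.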

Measured: Potency

CC1COc2c(N3CCN(C)CC3)c(F)cc3c(=O)c(C(=O)O)cn1c23 (stereo not drawn)
active: [1] 14.1 µM
not listed: [17] | [18] | [19] | [20]
inactive: all other assays above

CCOC(=O)c1ncn2c1CN(C)C(=O)c1cc(F)ccc1-2
not listed: [2] | [4] | [8] | [16] | [18] | [19] | [20]
inactive: all other assays above

CN(Cc1cnc2nc(N)nc(N)c2n1)c1ccc(C(=O)N[C@@H](CCC(=O)O)C(=O)O)cc1
active: [1] 0.0398 µM | [17] 0.0708 µM | [14] 37.9 µM
not listed: [2] | [4] | [13] | [19] | [20]
inactive: all other assays above

Cc1ccc(-c2cc(C(F)(F)F)nn2-c2ccc(S(N)(=O)=O)cc2)cc1
inactive: [19]

CC(COc1ccccc1)N(CCCl)Cc1ccccc1 (stereo not drawn)
not listed: [1] | [2] | [8] | [13] | [14] | [17] | [18] | [19]
inactive: all other assays above

COc1ccc(CCN(C)CCCC(C#N)(c2ccc(OC)c(OC)c2)C(C)C)cc1OC (stereo not drawn)
inactive: [20] | [3] | [4] | [5] | [6] | [10] | [11] | [13]

O=C1Cc2cc(CCN3CCN(c4nsc5ccccc45)CC3)c(Cl)cc2N1
inactive: [6] | [7] | [18] | [9] | [10] | [11] | [13] | [14]

CC(C(=O)O)c1cccc(C(=O)c2ccccc2)c1 (stereo not drawn)
active: [2] 23.9 µM
not listed: [1] | [8] | [13] | [14] | [17] | [18] | [19]
inactive: all other assays above

COc1nc(C)nc(Cl)c1NC1=NCCN1
not listed: [1] | [2] | [4] | [19]
inactive: all other assays above

O=c1c(O)c(-c2ccc(O)c(O)c2)oc2cc(O)cc(O)c12
inactive: [20] | [5] | [6] | [7] | [8] | [11] | [13]

CN(C)C(=O)C(CCN1CCC(O)(c2ccc(Cl)cc2)CC1)(c1ccccc1)c1ccccc1
inactive: [3] | [9] | [10] | [11] | [14]

O=c1[nH]cc(F)c(=O)[nH]1
inactive: [20] | [3] | [4] | [5] | [6] | [7] | [9] | [10] | [11] | [12] | [13]

C[C@H]1c2cccc(O)c2C(O)=C2C(=O)[C@]3(O)C(O)=C(C(N)=O)C(=O)[C@@H](N(C)C)[C@@H]3[C@@H](O)[C@@H]21
inactive: [5] | [6] | [7] | [9] | [10] | [11] | [12] | [14]

Cc1cnc(C(=O)NCCc2ccc(S(=O)(=O)NC(=O)NC3CCCCC3)cc2)cn1
not listed: [1] | [2] | [4] | [8] | [13] | [18] | [19] | [20]
inactive: all other assays above

COc1ccccc1OCCNCC(O)COc1cccc2[nH]c3ccccc3c12 (stereo not drawn)
inactive: [5] | [6] | [9] | [10] | [11]

OCCN1CCN(CCCN2c3ccccc3Sc3ccc(C(F)(F)F)cc32)CC1
inactive: [3] | [4] | [9] | [10] | [11] | [13]

O=C(CCCN1CCC(O)(c2ccc(Cl)cc2)CC1)c1ccc(F)cc1
active: [7] 23.3 µM | [15] 7.38 µM | [16] 10.4 µM
not listed: [1] | [2] | [14] | [17] | [18] | [19]
inactive: all other assays above

Clc1ccc(C(c2ccccc2Cl)C(Cl)Cl)cc1 (stereo not drawn)
not listed: [1] | [2] | [4] | [8] | [14] | [18] | [19]
inactive: all other assays above
